Where “and” joins values, the source holds several entries; their conditions need not be identical. Equal entries are not always repeated. About 2,000 (36%) of roughly 5,500 compounds were called active. Inconclusive results (about 18%) are left out. No stated cut-off is given here; in the data, active means normalized growth mostly below about 0.91 (no sharp cut-off); inconclusive means no clear call, values can overlap the other calls; inactive means mostly above about 0.92. This is one part of the list.
Experiment: chemical genetic growth profiling, strain panel (AID 1159580);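 further: tested at 20 µM; growth read once vehicle control cultures reached saturation at 30 °C; 1 = growth at the plate median or of vehicle wells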
Details: S. cerevisiae deletion strains, growth OD

Measured: normalized growth

CCC(=O)c1c(O)cc(O)cc1O
inactive: locus YAL013W, strain DEP1, stronger effect = lower value 1.01 | locus YAL021C, strain ccr4, stronger effect = lower value 0.953 | locus YAL026C, strain drs2, stronger effect = lower value 0.975 | locus YAL030W, strain snc1, stronger effect = lower value 0.983 | locus YBL061C, strain skt5, stronger effect = lower value 0.98 | locus YBR009C, strain hhf1, stronger effect = lower value 1.03 | locus YBR021W, strain FUR4, stronger effect = lower value 1.03 | locus YBR023C, strain chs3, stronger effect = lower value 0.994 | locus YBR171W, strain sec66, stronger effect = lower value 0.979 | locus YBR229C, strain ROT2, stronger effect = lower value 0.994 | locus YBR231C, strain swc5, stronger effect = lower value 0.987 | locus YBR279W, strain paf1, stronger effect = lower value 0.992 | locus YCL011C, strain gbp2, stronger effect = lower value 0.989 | locus YCL016C, strain dcc1, stronger effect = lower value 0.974 | locus YCL029C, strain bik1, stronger effect = lower value 0.982 | locus YCL069W, strain vba3, stronger effect = lower value 0.992 | locus YCR088W, strain abp1, stronger effect = lower value 0.991 | locus YDL005C, strain med2, stronger effect = lower value 0.977 | locus YDL035C, strain GPR1, stronger effect = lower value 1.01 | locus YDL040C, strain nat1, stronger effect = lower value 0.99 | locus YDL074C, strain BRE1, stronger effect = lower value 1 | locus YDL101C, strain DUN1, stronger effect = lower value 1.01 | locus YDL134C, strain PPH21, stronger effect = lower value 1.01 | locus YDL185W, strain tfp1, stronger effect = lower value 0.972 | locus YDL192W, strain arf1, stronger effect = lower value 0.981 | locus YDR001C, strain nth1, stronger effect = lower value 0.987 | locus YDR069C, strain doa4, stronger effect = lower value 0.983 | locus YDR101C, strain arx1, stronger effect = lower value 0.975 | locus YDR137W, strain rgp1, stronger effect = lower value 0.968 | locus YDR150W, strain NUM1, stronger effect = lower value 1 | locus YDR159W, strain sac3, stronger effect = lower value 0.995 | locus YDR162C, strain NBP2, stronger effect = lower value 1 | locus YDR195W, strain ref2 0.955 | locus YDR297W, strain sur2, stronger effect = lower value 0.982 | locus YDR318W, strain mcm21, stronger effect = lower value 0.977 | locus YDR334W, strain swr1, stronger effect = lower value 0.979 | locus YDR335W, strain msn5, stronger effect = lower value 0.986 | locus YDR388W, stronger effect = lower value 0.981 | locus YDR392W, strain spt3, stronger effect = lower value 0.968 | locus YDR502C, strain sam2, stronger effect = lower value 0.979 | locus YEL003W, strain gim4, stronger effect = lower value 0.99 | locus YEL037C, strain rad23, stronger effect = lower value 0.982 | locus YEL061C, strain CIN8 (second series), stronger effect = lower value 0.992 | locus YEL061C, strain CIN8, stronger effect = lower value 1 | locus YER015W, strain faa2, stronger effect = lower value 0.991 | locus YER016W, strain bim1, stronger effect = lower value 0.968 | locus YER110C, stronger effect = lower value 0.979 | locus YER111C, strain swi4, stronger effect = lower value 1 | locus YER155C, strain BEM2 (second series), stronger effect = lower value 0.983 | locus YER155C, strain BEM2, stronger effect = lower value 0.989 | locus YER167W, strain BCK2, stronger effect = lower value 1.01 | locus YFR010W, strain ubp6, stronger effect = lower value 0.998 | locus YGL078C, strain dbp3, stronger effect = lower value 0.975 | locus YGL086W, strain mad1, stronger effect = lower value 0.995 | locus YGL167C, strain pmr1, stronger effect = lower value 0.974 | locus YGL173C, strain kem1, stronger effect = lower value 1.01 | locus YGL227W, strain vid30, stronger effect = lower value 0.993 | locus YGL240W, strain doc1, stronger effect = lower value 1 | locus YGL248W, strain PDE1, stronger effect = lower value 1.01 | locus YGL253W, strain hxk2, stronger effect = lower value 0.986 | locus YGR078C, strain PAC10, stronger effect = lower value 1.01 | locus YGR135W, strain pre9, stronger effect = lower value 0.985 | locus YGR229C, strain SMI1, stronger effect = lower value 0.992 | locus YGR252W, strain gcn5, stronger effect = lower value 0.921 | locus YHR013C, strain ard1, stronger effect = lower value 0.938 | locus YHR027C, strain rpn1, stronger effect = lower value 1.01 | locus YHR030C, strain SLT2, stronger effect = lower value 1.01 | locus YHR079C, strain IRE1 (second series), stronger effect = lower value 0.978 | locus YHR079C, strain IRE1, stronger effect = lower value 1.03 | locus YHR094C, strain hxt1, stronger effect = lower value 0.983 | locus YHR129C, strain ARP1, stronger effect = lower value 0.999 | locus YHR142W, strain chs7, stronger effect = lower value 0.989 | locus YHR200W, strain rpn10, stronger effect = lower value 0.972 | locus YIL066C, strain RNR3, stronger effect = lower value 1.01 | locus YIL073C, strain SPO22, stronger effect = lower value 1.07 | locus YIL125W, strain kgd1, stronger effect = lower value 0.984 | locus YIR030C, strain dcg1, stronger effect = lower value 0.979 | locus YJL092W, strain hpr5, stronger effect = lower value 0.987 | locus YJL095W, strain BCK1 (second series), stronger effect = lower value 0.995 | locus YJL095W, strain BCK1, stronger effect = lower value 1 and 1.02 | locus YJL115W, strain asf1, stronger effect = lower value 0.996 | locus YJL129C, strain trk1, stronger effect = lower value 0.996 | locus YJL134W, strain LCB3, stronger effect = lower value 0.999 | locus YJL154C, strain vps35, stronger effect = lower value 0.975 | locus YJL164C, strain tpk1, stronger effect = lower value 0.993 | locus YJL166W, strain qcr8, stronger effect = lower value 0.991 | locus YJL168C, strain set2, stronger effect = lower value 0.979 | locus YJL187C, strain SWE1 (second series), stronger effect = lower value 1.01 | locus YJR043C, strain POL32, stronger effect = lower value 1.01 | locus YJR066W, strain TOR1, stronger effect = lower value 0.97 | locus YJR075W, strain HOC1, stronger effect = lower value 1.01

Source: PubChem BioAssay AID1159580 (chemical genetic matrix, 2015)
